According to PubChem BioAssay AID1259421 (Broad Institute, 2018):
Several values for one entry are separate records, joined by “and”; a condition that tells them apart may be missing. Equal entries are not always repeated. Screen size: about 6,400 compounds; about 610 (9.5%) were called active. The list comes from a sample in which actives are over-represented; it also holds similar structures and randomly drawn compounds. Unmarked numbers belong to inactive results. Cut-off read from the data, not from the text of the source: active = activity change below about -70%; inconclusive = no clear call, values can overlap the other calls; inactive = above that.

Assay: Toxoplasma gondii ME49Luc growth in HeLa cells, luciferase, no IFN-y, primary screen (AID 1259421)
Conditions: T. gondii ME49Luc in HeLa, 72 h, stronger effect = lower value, concentration not given here

Compound	activity change, negative = inhibition
COc1ccc(C(=O)CCC(=O)O)c2ccccc12	2.31%
CN1CC(C(=O)NC2(C)OC3(O)C4CCCN4C(=O)C(Cc4ccccc4)N3C2=O)CC2c3cccc4[nH]cc(c34)CC21 (centres undefined)	-10.4%
CN(C)Cc1cccc(N=C(c2ccccc2)c2c(O)[nH]c3cc(C(=O)N(C)C)ccc23)c1	-81.4% (active)
COc1ccc(-c2coc3cc(O)ccc3c2=O)c(OC)c1	11.6%
COc1cc([C@@H]2Oc3c(O)cc([C@H]4Oc5cc(O)cc(O)c5C(=O)[C@@H]4O)cc3[C@H]2CO)ccc1O	-10.5%
NC1=N[C@@]2(c3cc(NC(=O)c4ccc(F)cn4)ccc3F)COC[C@@H]2CS1	-4.81%
Cc1cc(Cl)ccc1OCCCC(=O)NO	-90% (active)
Cc1ccc2c(=O)c3ccccc3n(CCCN)c2c1C	-91.1% (active) and -77% (active)
C=CC(=O)Nc1cc(Nc2nccc(-c3cn(C)c4ccccc34)n2)c(OC)cc1N(C)CCN(C)C	-63.1%
CC(C)c1c(C(=O)Nc2ccccc2)c(-c2ccccc2)c(-c2ccc(F)cc2)n1CC[C@@H](O)C[C@@H](O)CC(=O)O	9.33%
Cc1cn([C@H]2O[C@@H](CO)[C@H](O)[C@@H]2F)c(=O)[nH]c1=O	14.2%
CCOc1nc2cccc(C(=O)O)c2n1Cc1ccc(-c2ccccc2-c2nn[nH]n2)cc1	-59.6%
Cc1c(OCC(F)(F)F)ccnc1C[S@@](=O)c1nc2ccccc2[nH]1	83.6%
CCCCC(=O)N(Cc1ccc(-c2ccccc2-c2nn[nH]n2)cc1)[C@H](C(=O)O)C(C)C	-0.624% and 4.63%
Cc1ccc2c(=O)c3cccc(CC(=O)O)c3oc2c1C	9.87%
COc1ccc2cc(-c3cc(-c4cc(Cl)cc(Cl)c4)nn3[C@@H](C)c3ccc(C(=O)NCCC(=O)O)cc3)ccc2c1	-64.1%
C[C@H]1[C@@H](O)O[C@@H]2O[C@@]3(C)CC[C@H]4[C@H](C)CC[C@@H]1[C@@]24OO3	-93.7% (active)
COc1ccc2c(c1)OCC(Cc1ccc(OC)c(OC)c1)C2=O (centres undefined)	-1.15%
CCOC(=O)[C@H](CCc1ccccc1)N[C@@H](C)C(=O)N(CC(=O)O)C1Cc2ccccc2C1	7.2%
NC1CCN(c2c(F)cc3c(=O)c(C(=O)O)cn(C4CC4)c3c2Cl)C1 (centres undefined)	-79.3% (active)
O=C(O)c1ccc(Nc2ncc3c(n2)-c2ccc(Cl)cc2C(c2c(F)cccc2F)=NC3)cc1	-36.4%
CC(C)(C)[C@@]1(O)CCN2C[C@@H]3c4ccccc4CCc4cccc(c43)[C@H]2C1	13.9%
CC(=O)[C@@]1(O)CCC2C3CCC4=CC(=O)CC[C@]4(C)C3CC[C@@]21C (some centres undefined)	6.92% and 3.13%
CCC(C)(C)C(=O)OC1CC(C)C=C2C=CC(C)C(CCC3CC(O)CC(=O)O3)C21 (centres undefined)	-4.9%
CC(=O)O[C@H]1C(=O)[C@@]2(C)[C@H]([C@H](OC(=O)c3ccccc3)[C@]3(O)C[C@H](OC(=O)[C@H](O)[C@@H](NC(=O)c4ccccc4)c4ccccc4)C(C)=C1C3(C)C)[C@]1(OC(C)=O)CO[C@@H]1C[C@@H]2O	-84.9% (active) and -74.8% (active)

Compound	activity change, negative = inhibition
CC(=O)c1c(O)c(C)c(O)c2c1OC1=CC(=O)C(C(C)=O)C(=O)[C@@]12C (some centres undefined)	16.8%
CCCCCCCCCCCCCC[C@@H](O)[C@@H](O)[C@@H](N)CO	24.8%
C#C[C@]1(O)CCC2C3CCC4=C(CCC(=O)C4)C3CC[C@@]21C (some centres undefined)	-83.2% (active)
COC(=O)C1=C(C)NC(C)=C([N+](=O)[O-])[C@@H]1c1ccccc1C(F)(F)F	1.1%
CC(C)C(N)=O	7.84%
CCCCCN(CCCOC)C(=O)[C@@H](CCC(=O)O)NC(=O)c1ccc(Cl)c(Cl)c1	5.05%
Cc1cc(Nc2cc(CN3CCOCC3)c3nc(C)c(Cc4ccc(Cl)cc4F)n3n2)n[nH]1	-76.1% (active)
N[C@@H](C(=O)O)C1=CCC=CC1	-2.48%
CC(=O)c1c(O)c(C)c(O)c2c1OC1=CC(=O)C(C(C)=O)C(=O)C12C (centres undefined)	-3.87%
O=C1NC(=O)/C(=C\c2ccc(-c3ccc(F)cc3)o2)S1	32.3%
COc1ccc2nc(S(=O)Cc3ncc(C)c(OC)c3C)[nH]c2c1 (centres undefined)	29.5% and 32.8% and 15.1%
CC(C)N1CCN(c2ccc(C(=O)c3c(-c4ccc(O)cc4)sc4cc(O)ccc34)cc2)CC1	-3.21% and -13.9%
CS(=O)(=O)c1ccc(-c2cnc(N)c(C(=O)Nc3ccccc3)n2)cc1	-81.9% (active)
C[C@H]1O[C@@H](O[C@H]2[C@@H](O)C[C@H](O[C@H]3[C@@H](O)C[C@H](O[C@H]4CC[C@]5(C)C6C[C@@H](O)[C@]7(C)[C@@H](C8=CC(=O)OC8)CC[C@]7(O)C6CC[C@@H]5C4)O[C@@H]3C)O[C@@H]2C)C[C@H](O)[C@@H]1O (some centres undefined)	-76.7% (active) and -101% (active)
C[C@@H]1CC2C3C[C@H](F)C4=CC(=O)C=C[C@]4(C)[C@@]3(F)[C@@H](O)C[C@]2(C)[C@@]1(O)C(=O)CO (some centres undefined)	1.95%
CC(C)[C@H](CO)Nc1nc(Nc2ccc(C(=O)O)c(Cl)c2)c2ncn(C(C)C)c2n1	13% and 1.51%
COc1nc(N)nc2c1ncn2[C@@H]1O[C@H](CO)[C@@H](O)[C@@H]1O	-2.56% and 14.5%
N#Cc1ncccn1	3.94%
CCCCCCCCCCCCCCCC(=O)OC(C)C	3.86%
CC(C)(C)c1ccc(C(=O)CCCN2CCC(OC(c3ccccc3)c3ccccc3)CC2)cc1	-87.2% (active)
Cc1cc(NC(=O)Nc2ccc(N(C)C)cc2)c2cc(F)cc(F)c2n1	31.3%
CC1(C)SC2C(NC(=O)[C@H](NC(=O)N3CCNC3=O)c3ccccc3)C(=O)N2C1C(=O)O (some centres undefined)	33.6%
NS(=O)(=O)c1ccc(N=Cc2c(O)[nH]c3ccccc23)cc1	13.4%
CN(CCc1ccc(Cl)c(Cl)c1)CC(O)COc1ccc(NS(C)(=O)=O)cc1 (centres undefined)	-4.31% and -8.47%
N[C@@H](CC(=O)Nc1ccc(Oc2cc(F)c(F)cc2Br)cc1)C(=O)O	7.4%

Compound	activity change, negative = inhibition
CCN(CC)CCOCCOC(=O)C(CC)(CC)c1ccccc1	22.3%
C[C@@]12CCc3occc3[C@H]1CC[C@@]13C[C@@H](CC[C@H]12)[C@@](O)(CO)C3	14.1%
Fc1ccc(C(c2ccccc2)(c2ccccc2F)n2ccnc2)cc1 (centres undefined)	-44.6%
N[C@H](C(=O)O)[C@H](O)c1ccc(O)c(O)c1	-6.51%
OCC1OC2OC3C(CO)OC(OC4C(CO)OC(OC5C(CO)OC(OC6C(CO)OC(OC7C(CO)OC(OC8C(CO)OC(OC1C(O)C2O)C(O)C8O)C(O)C7O)C(O)C6O)C(O)C5O)C(O)C4O)C(O)C3O (centres undefined)	1.48%
CC(C)(C)c1ccc(-c2nc3ccccc3[nH]2)cc1	-87.4% (active)
CCC(C(=O)O)c1ccc(N2Cc3ccccc3C2=O)cc1 (centres undefined)	122%
C=C[C@@](C)(O)CCC1C(=C)CCC2[C@@](C)(CO)CCC[C@]12C (some centres undefined)	13.4%
CC/C=C\C/C=C\C/C=C\C/C=C\C/C=C\CCCC(=O)O	2.92%
Cn1cnc2cc3c(Nc4cccc(Br)c4)ncnc3cc21	-18.1%
CCCCC(=O)O[C@]1(C(=O)CO)CCC2C3CCC4=CC(=O)CC[C@]4(C)C3[C@@H](O)C[C@@]21C (some centres undefined)	0.149% and 0.816%
COc1cc(CCC(C)=O)ccc1O	7.65%
CC[C@@H](C(=O)[C@@H](C)[C@@H](O)[C@H](C)[C@@H]1O[C@@H]([C@@H](CC)C(=O)O)CC[C@@H]1C)[C@H]1OC2(C=C[C@@H](O)[C@]3(CC[C@@](C)(C4CC[C@](O)(CC)[C@H](C)O4)O3)O2)[C@H](C)C[C@@H]1C (some centres undefined)	-90.6% (active)
NC(=O)c1ccc(-c2nc(-c3ccc4c(c3)OCCO4)c(-c3ccccn3)[nH]2)cc1	25.7% and -23.2%
CC(=O)[C@@]12OC(C)(c3ccccc3)O[C@@H]1C[C@H]1[C@@H]3CCC4=CC(=O)CC[C@]4(C)[C@H]3CC[C@@]12C (some centres undefined)	-52.9%
CCC(C)C(=O)O[C@H]1C[C@H](O)C=C2C=C[C@H](C)[C@H](CC[C@@H](O)C[C@@H](O)CC(=O)O)C21 (some centres undefined)	4.96%
COc1ccnc2[nH]cc(C(=O)C(=O)N3CCN(C(=O)c4ccccc4)C[C@H]3C)c12	5.24%
COC(=O)c1c(C)c2c(c(C)c1O)OC(=O)c1c(C)c(Cl)c(O)c(Cl)c1O2	-3.73%
CC(=O)OCCN1C(=O)c2c(C)nc3ccc(S(=O)(=O)N4CCOCC4)cc3c2C1=O	-1.17%
CC(=O)OC1CCC2C3CCc4cc(O)ccc4C3CCC12C (centres undefined)	1.9%
C=CC(=O)Nc1cccc(Sc2nc(Nc3ccc(N4CCN(C)CC4)cc3)ncc2Cl)c1	-58.5%
CCCCCCNC(=O)n1cc(F)c(=O)[nH]c1=O	-97.3% (active)
NC(N)=Nc1nc(CSCC/C(N)=N\S(N)(=O)=O)cs1	15.8% and 7.35%
CC[C@H]1CN2CCc3cc(OC)c(OC)cc3C2C[C@@H]1CC1NCCc2cc(OC)c(OC)cc21 (some centres undefined)	-81.1% (active) and -96.6% (active)
